In paper PMC5540273 (PLoS ONE, 2017):

Columns and labels:
Conditions in all cases: concentration: 1 μM, replicates: in singlicate; n = 1
DMPK = tested on: DMPK
DRAK1 = tested on: T1, DRAK1
T1 construct: gene STK17A

DRAK2 = tested on: T2, DRAK2
T2 construct: gene STK17B

DYRK1A = tested on: DYRK1A
DYRK1B = tested on: DYRK1B
DYRK2 = tested on: DYRK2
EGFR = tested on: EGFR
EIF2AK1 = tested on: EIF2AK1
EPHA1 = tested on: EPHA1
EPHA2 = tested on: EPHA2
EPHA3 = tested on: EPHA3
EPHA4 = tested on: EPHA4
EPHA5 = tested on: EPHA5
EPHA6 = tested on: EPHA6
EPHA7 = tested on: EPHA7
EPHA8 = tested on: EPHA8
EPHB1 = tested on: EPHB1
EPHB2 = tested on: EPHB2
EPHB3 = tested on: EPHB3
EPHB4 = tested on: EPHB4
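Also: KINOMEscan kinase panel screen.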

O=c1cc(N2CCOCC2)nc2n(Cc3cccc(C(F)(F)F)c3)ccn12 [GSK2297543]
%Inh (DMPK): 9%
%Inh (DRAK1): 0%
%Inh (DRAK2): 0%
%Inh (DYRK1A): 6%
%Inh (DYRK1B): 0%
%Inh (DYRK2): 5%
%Inh (EGFR): 25%
%Inh (EIF2AK1): 0%
%Inh (EPHA1): 0%
%Inh (EPHA2): 13%
%Inh (EPHA3): 0%
%Inh (EPHA4): 6%
%Inh (EPHA5): 0%
%Inh (EPHA6): 0%
%Inh (EPHA7): 0%
%Inh (EPHA8): 2%
%Inh (EPHB1): 24%
%Inh (EPHB2): 0%
%Inh (EPHB3): 3%
%Inh (EPHB4): 7%

COc1cc2c(cc1OCCN1CCN(C)CC1)ncc1c3ccc(C#N)cc3[nH]c21
%Inh (DMPK): 0%
%Inh (DRAK1): 100%
%Inh (DRAK2): 100%
%Inh (DYRK1A): 94.6%
%Inh (DYRK1B): 62%
%Inh (DYRK2): 60%
%Inh (EGFR): 0%
%Inh (EIF2AK1): 0%
%Inh (EPHA1): 0%
%Inh (EPHA2): 0%
%Inh (EPHA3): 18%
%Inh (EPHA4): 1%
%Inh (EPHA5): 0%
%Inh (EPHA6): 0%
%Inh (EPHA7): 0%
%Inh (EPHA8): 0%
%Inh (EPHB1): 10%
%Inh (EPHB2): 0%
%Inh (EPHB3): 2%
%Inh (EPHB4): 0%

COc1ccc(COc2cc(-n3cnc4ccccc43)sc2C(N)=O)cc1 [GSK1024304]
%Inh (DMPK): 29%
%Inh (DRAK1): 16%
%Inh (DRAK2): 0%
%Inh (DYRK1A): 16%
%Inh (DYRK1B): 12%
%Inh (DYRK2): 12%
%Inh (EGFR): 4%
%Inh (EIF2AK1): 0%
%Inh (EPHA1): 0%
%Inh (EPHA2): 0%
%Inh (EPHA3): 11%
%Inh (EPHA4): 0%
%Inh (EPHA5): 0%
%Inh (EPHA6): 0%
%Inh (EPHA7): 6%
%Inh (EPHA8): 19%
%Inh (EPHB1): 12%
%Inh (EPHB2): 9%
%Inh (EPHB3): 0%
%Inh (EPHB4): 11%

O=C(c1ccc(-c2cc(-c3c[nH]nc3-c3ccccn3)ccn2)cc1)N1CCOCC1 [GW812171]
%Inh (DMPK): 5%
%Inh (DRAK1): 0%
%Inh (DRAK2): 0%
%Inh (DYRK1A): 0%
%Inh (DYRK1B): 0%
%Inh (DYRK2): 33%
%Inh (EGFR): 4%
%Inh (EIF2AK1): 0%
%Inh (EPHA1): 0%
%Inh (EPHA2): 0%
%Inh (EPHA3): 17%
%Inh (EPHA4): 33%
%Inh (EPHA5): 1%
%Inh (EPHA6): 6%
%Inh (EPHA7): 0%
%Inh (EPHA8): 0%
%Inh (EPHB1): 13%
%Inh (EPHB2): 0%
%Inh (EPHB3): 16%
%Inh (EPHB4): 0%

COc1cc2c(cc1OC[C@@H](O)CO)ncc1c3ccc(C#N)cc3[nH]c21
%Inh (DMPK): 0%
%Inh (DRAK1): 98.7%
%Inh (DRAK2): 99.7%
%Inh (DYRK1A): 99%
%Inh (DYRK1B): 83%
%Inh (DYRK2): 86%
%Inh (EGFR): 0%
%Inh (EIF2AK1): 0%
%Inh (EPHA1): 4%
%Inh (EPHA2): 0%
%Inh (EPHA3): 0%
%Inh (EPHA4): 8%
%Inh (EPHA5): 11%
%Inh (EPHA6): 10%
%Inh (EPHA7): 0%
%Inh (EPHA8): 0%
%Inh (EPHB1): 0%
%Inh (EPHB2): 0%
%Inh (EPHB3): 14%
%Inh (EPHB4): 4%

[2H]C([2H])(c1cccc(C(F)(F)F)c1C)n1ccn2c(=O)nc(N3CCOCC3)cc12 [GSK2336394]
%Inh (DMPK): 0%
%Inh (DRAK1): 0%
%Inh (DRAK2): 0%
%Inh (DYRK1A): 16%
%Inh (DYRK1B): 0%
%Inh (DYRK2): 1%
%Inh (EGFR): 28%
%Inh (EIF2AK1): 0%
%Inh (EPHA1): 12%
%Inh (EPHA2): 8%
%Inh (EPHA3): 0%
%Inh (EPHA4): 1%
%Inh (EPHA5): 0%
%Inh (EPHA6): 0%
%Inh (EPHA7): 11%
%Inh (EPHA8): 19%
%Inh (EPHB1): 20%
%Inh (EPHB2): 0%
%Inh (EPHB3): 7%
%Inh (EPHB4): 8%

COc1ccc(CNC(=O)NC2CCN(c3ccnc(Nc4ccc(OC)cc4)n3)C2)cc1 (centres unmarked) [GSK1379727]
%Inh (DMPK): 0%
%Inh (DRAK1): 0%
%Inh (DRAK2): 0%
%Inh (DYRK1A): 20%
%Inh (DYRK1B): 0%
%Inh (DYRK2): 0%
%Inh (EGFR): 18%
%Inh (EIF2AK1): 0%
%Inh (EPHA1): 0%
%Inh (EPHA2): 14%
%Inh (EPHA3): 0%
%Inh (EPHA4): 10%
%Inh (EPHA5): 0%
%Inh (EPHA6): 2%
%Inh (EPHA7): 0%
%Inh (EPHA8): 1%
%Inh (EPHB1): 6%
%Inh (EPHB2): 0%
%Inh (EPHB3): 7%
%Inh (EPHB4): 11%

c1ccc(-c2cc(-c3c[nH]nc3-c3ccccn3)ccn2)cc1 [GW576604]
%Inh (DMPK): 0%
%Inh (DRAK1): 11%
%Inh (DRAK2): 0%
%Inh (DYRK1A): 4%
%Inh (DYRK1B): 0%
%Inh (DYRK2): 0%
%Inh (EGFR): 17%
%Inh (EIF2AK1): 0%
%Inh (EPHA1): 0%
%Inh (EPHA2): 0%
%Inh (EPHA3): 15%
%Inh (EPHA4): 0%
%Inh (EPHA5): 0%
%Inh (EPHA6): 0%
%Inh (EPHA7): 0%
%Inh (EPHA8): 0%
%Inh (EPHB1): 20%
%Inh (EPHB2): 0%
%Inh (EPHB3): 0%
%Inh (EPHB4): 7%

O=C(Nc1n[nH]c2cc(-c3cccc(F)c3)ccc12)C1CC1 [SB-735464]
%Inh (DMPK): 0%
%Inh (DRAK1): 7%
%Inh (DRAK2): 0%
%Inh (DYRK1A): 10%
%Inh (DYRK1B): 0%
%Inh (DYRK2): 16%
%Inh (EGFR): 0%
%Inh (EIF2AK1): 0%
%Inh (EPHA1): 25%
%Inh (EPHA2): 0%
%Inh (EPHA3): 17%
%Inh (EPHA4): 24%
%Inh (EPHA5): 0%
%Inh (EPHA6): 14%
%Inh (EPHA7): 14%
%Inh (EPHA8): 13%
%Inh (EPHB1): 0%
%Inh (EPHB2): 0%
%Inh (EPHB3): 20%
%Inh (EPHB4): 21%

Cc1cccc(-c2nc(Nc3ccc4ncsc4c3)c3ccccc3n2)n1 [GW867588]
%Inh (DMPK): 0%
%Inh (DRAK1): 0%
%Inh (DRAK2): 0%
%Inh (DYRK1A): 3%
%Inh (DYRK1B): 0%
%Inh (DYRK2): 33%
%Inh (EGFR): 2%
%Inh (EIF2AK1): 0%
%Inh (EPHA1): 0%
%Inh (EPHA2): 0%
%Inh (EPHA3): 22%
%Inh (EPHA4): 21%
%Inh (EPHA5): 6%
%Inh (EPHA6): 21%
%Inh (EPHA7): 0%
%Inh (EPHA8): 4%
%Inh (EPHB1): 30%
%Inh (EPHB2): 0%
%Inh (EPHB3): 22%
%Inh (EPHB4): 0%
